Measurements taken from PubChem BioAssay AID493170 (National Center for Advancing Translational Sciences (NCATS), 2011).
Results filed as inconclusive are left out. The source made the active and inactive calls. The call rests on the fitted dose curve; in most records, active means well fitted inhibition curve with a large enough effect; inconclusive means small, poorly fitted or top-dose-only effect, or effect the other way; inactive means flat fitted curve, though single readings scatter.

Biological target: Ubiquitin carboxyl-terminal hydrolase 2 (Homo sapiens) (UniProt O75604)
Assay: Ub-rhodamine 110 based assay for inhibitors Ubiquitin-specific Protease USP2a; further: nearly all actives have a fitted effect of over 50% in size
Details: USP2a Ub-rhodamine110 cleavage, fluorescence; series mostly up to 38.3 µM; activity change, negative = inhibition: at the top concentration
Summary of the method: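 Kinetic fluorescence (485/531 nm) read each minute over 7 min after adding Ub-Rhod110 (150 nM final) to USP2a (5 nM final). The enzyme had 30 min RT exposure to compounds beforehand in Tris pH 8.0 buffer with CaCl2, CHAPS and beta-ME.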
On the % scale 0 is the no-effect control and ±100 the full control effect; potency means the concentration at half of the fitted maximal effect.

Sequence of Ubiquitin carboxyl-terminal hydrolase 2 (Homo sapiens) (O75604 whole entry, looked up): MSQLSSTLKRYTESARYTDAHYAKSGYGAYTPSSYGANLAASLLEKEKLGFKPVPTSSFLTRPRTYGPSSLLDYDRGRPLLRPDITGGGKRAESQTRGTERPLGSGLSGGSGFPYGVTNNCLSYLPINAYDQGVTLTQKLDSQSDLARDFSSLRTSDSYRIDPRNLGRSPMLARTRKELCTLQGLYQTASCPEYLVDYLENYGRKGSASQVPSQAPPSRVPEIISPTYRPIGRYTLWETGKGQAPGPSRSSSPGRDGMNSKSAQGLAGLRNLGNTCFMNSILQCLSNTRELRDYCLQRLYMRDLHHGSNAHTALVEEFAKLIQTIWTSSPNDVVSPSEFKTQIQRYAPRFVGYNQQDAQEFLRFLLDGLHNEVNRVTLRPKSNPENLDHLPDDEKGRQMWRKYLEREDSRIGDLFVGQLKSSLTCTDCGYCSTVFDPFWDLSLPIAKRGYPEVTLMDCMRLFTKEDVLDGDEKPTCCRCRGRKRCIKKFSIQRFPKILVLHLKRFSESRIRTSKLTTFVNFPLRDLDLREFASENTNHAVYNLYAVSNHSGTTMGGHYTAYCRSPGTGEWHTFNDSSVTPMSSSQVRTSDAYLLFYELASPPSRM

Structure (SMILES) | activity change, negative = inhibition | Potency
c1coc(CNC2CCCCCCC2)c1 | -3.41% (inactive) | –
CC(C)(C)C1CCC2(CC1)Nc1cccc3cccc(c13)N2 | -19.4% (inactive) | –
C#CCOCCOCCOCCNc1nc(N2CCN(C(=O)CCCCCCCCCCNC(=O)Cn3cc(CCCCCN)nn3)CC2)nc(N2CCN(C(=O)CCCCCCCCCCNC(=O)[C@H](CO)n3cc(CCCCCN)nn3)CC2)n1 | -12.4% (inactive) | –
O=[N+]([O-])c1c(NCCO)cc(N2CCN(Cc3ccc4c(c3)OCO4)CC2)c2nonc12 | 2.52% (inactive) | –
O=C(NCC(c1cccnc1)N1CCN(c2ccc(F)cc2)CC1)OCc1ccccc1 (stereo unspecified) | -5.52% (inactive) | –
N#Cc1cc(Sc2ccccn2)c(Sc2ccccn2)cc1C#N | -10.2% (inactive) | –
Cc1ccc2nc(NCCCNC(=O)c3cnccn3)c(C#N)cc2c1 | -11.9% (inactive) | –
CCCCCCCCCCOC(=O)Cn1c(COc2ccccc2OC)[n+](C)c2ccccc21 | -13.7% (inactive) | –
COc1ccc(NC(=O)CSc2nnc(-c3ccccc3Cl)n2Cc2ccco2)c(OC)c1 | -3.93% (inactive) | –
O=C(O[C@@H]1OC2COC(=O)c3cc(O)c(O)c(O)c3-c3c(cc(O)c(O)c3O)C(=O)O[C@@H]([C@H]1O)[C@@H]2O)c1cc(O)c(O)c(O)c1 | – | 3.16 µM (active)
COc1ccc(O)c(-c2cc(-c3ccc(F)cc3)n[nH]2)c1 | -16.2% (inactive) | –
CN(CC(=O)Nc1cccc2ccccc12)C(=O)c1ccc(NC(=O)CC#N)cc1 | – | 11.2 µM (active)
O=C1NC(=Nc2ccccc2)S/C1=C\C=C\c1ccco1 | – | 5.62 µM (active)
O=C(NCCc1ccccc1)c1ccc2nc(-c3ccco3)c(-c3ccco3)nc2c1 | – | 5.01 µM (active)
O=C1OC[C@@H]2CCCN2C(=O)[C@@H](CC(=O)N(CCO)Cc2ccccc2)C/C=C\C[C@@H]1Cc1ccc(F)cc1 | -2.99% (inactive) | –
O=C1NCC(CN(c2ccccc2)c2ccccc2)O1 (stereo unspecified) | -0.749% (inactive) | –
Cc1cc(N2CCOCC2)nc(SCC(=O)c2ccc(Cl)cc2)n1 | -4.72% (inactive) | –
C#CCOCCOCCOCCNc1nc(N2CCN(C(=O)CCCCCCCCCCNC(=O)Cn3cc(C[C@@H](C)O)nn3)CC2)nc(N2CCN(C(=O)CCCCCCCCCCNC(=O)[C@@H]([C@H](C)CC)n3cc(CCCCCN)nn3)CC2)n1 | -28.3% (inactive) | –
COc1ccc(CN(Cc2cc3cc(C)ccc3[nH]c2=O)C(=O)N(C)C)cc1 | -5.17% (inactive) | –
O=C(c1cccc(F)c1)N1CCN(S(=O)(=O)c2ccccc2)CC1 | -1.48% (inactive) | –
CCOC(=O)N1CCN(S(=O)(=O)c2ccc(C)cc2)C1c1ccc(OC)cc1 (stereo unspecified) | -18.1% (inactive) | –
CCn1cc(C(=O)N2CCOCC2)c(=O)c2cc(S(=O)(=O)N(C)C)ccc21 | 3.51% (inactive) | –
COC(=O)CCC(=O)Nc1sc2c(c1C#N)CCCC2 | -9.38% (inactive) | –
Cc1ccc(N(CC(=O)Nc2ccc(S(=O)(=O)N3CCOCC3)cc2)S(C)(=O)=O)cc1C | -7.14% (inactive) | –
O=C(CCCN1C(=O)c2ccccc2C1=O)NC1=NCCS1 | 2.18% (inactive) | –
O/N=C/c1ccccc1OCc1ccccc1F | -7.11% (inactive) | –
